Bioassay records from PubChem BioAssay.
The list is not random: actives were taken first. Their share in the collection is about 0.9%.
PPARg SRC3 recr = PPARgamma agonists recruiting SRC-3 coactivator, primary screen, biochemical. Peroxisome proliferator-activated receptor gamma (Homo sapiens), P37231. biochemical PPARgamma/SRC-3 coactivator recruitment assay. activation, % at 8 µM. hit rate 0.26% among 200,000; in the data active means activation above about 23%
Target sequence (P37231 whole entry, looked up): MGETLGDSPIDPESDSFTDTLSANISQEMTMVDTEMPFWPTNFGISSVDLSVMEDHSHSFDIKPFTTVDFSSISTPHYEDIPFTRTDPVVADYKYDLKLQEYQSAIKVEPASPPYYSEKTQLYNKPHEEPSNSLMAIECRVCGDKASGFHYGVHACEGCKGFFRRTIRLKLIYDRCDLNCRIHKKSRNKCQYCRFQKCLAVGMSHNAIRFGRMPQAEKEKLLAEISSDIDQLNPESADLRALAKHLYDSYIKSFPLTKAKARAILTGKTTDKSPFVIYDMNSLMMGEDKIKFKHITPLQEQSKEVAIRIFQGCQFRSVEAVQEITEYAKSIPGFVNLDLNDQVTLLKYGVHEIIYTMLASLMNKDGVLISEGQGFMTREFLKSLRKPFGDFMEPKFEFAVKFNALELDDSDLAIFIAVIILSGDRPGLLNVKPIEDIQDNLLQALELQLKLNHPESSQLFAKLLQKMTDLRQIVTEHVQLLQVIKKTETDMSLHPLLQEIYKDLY
PPARg SRC1 recr = PPARgamma agonists recruiting SRC-1 coactivator, primary screen, biochemical; PPARgamma-SRC-1 coactivator recruitment biochemical assay; activation, % at 8 µM; hit rate 0.41% among 200,000; in the data active means activation above about 19%
TR-FRET SRC-2 ct = TR-FRET signal artefacts, primary screen, artefact control for PPARgamma SRC-2 agonist project, biochemical; TR-FRET artefact counter-screen; hits give high values; TR-FRET ratio at 8 µM; hit rate 0.4% among 200,000
SRC3 TRFRET art = TR-FRET detection interference compounds, artefact control for PPARgamma SRC-3 recruitment agonists, biochemical, TR-FRET ratio; TR-FRET artefact counter-screen, PPARgamma/SRC-3 format; hits give high values; TR-FRET ratio at 8 µM; hit rate 0.39% among 99,000; AID 1048, 2008
SRC1 TRFRET art = TR-FRET detection interference compounds, primary screen, artefact control for PPARgamma SRC-1 recruitment agonists, biochemical, TR-FRET emission ratio; TR-FRET ratio at 8 µM; TR-FRET detection artefact counter-screen; hits give high values; hit rate 0.34% among 99,000; in the data active means TR-FRET ratio above about 2300
PPARg SRC2 recr = agonists of PPARg-SRC-2 recruitment, primary screen, biochemical, HTS; Peroxisome proliferator-activated receptor gamma (Homo sapiens), P37231; PPARgamma LBD-SRC-2 recruitment; activation, % at 8 µM; hit rate 0.34% among 200,000; in the data active means activation above about 22%
Numbers stand for hits; – = inactive; · = no result shown. Unless noted, no stated cut-off is given here; in the data, active means TR-FRET ratio above about 2000; inactive means the rest.

SMILES	PPARg SRC3 recr	PPARg SRC1 recr	TR-FRET SRC-2 ct	SRC3 TRFRET art	SRC1 TRFRET art	PPARg SRC2 recr
CCC(=O)Nc1ccc(Nc2nc(C)c([N+](=O)[O-])c(Nc3ccc(NC(=O)CC)cc3)n2)cc1	–	–	–	–	–	–
N#CC1=C(S)N(c2ccccc2)C(c2ccc(-c3cccc(Cl)c3)o2)NC1=O (stereo not given)	–	–	–	–	2388	–
Cc1cc([N+](=O)[O-])ccc1N=Nc1c(N)[nH]n(-c2ccccc2)c1=O	–	–	–	–	2323	–
Cc1oc2nc(SCC(=O)NC3CCCCC3)nc(N)c2c1C	–	–	–	·	·	–
COc1ccc(S(=O)(=O)Nc2c(F)cccc2F)cc1	–	–	2118	–	–	22
COc1ccc(/C(C)=N/NS(=O)(=O)c2cc(C)ccc2C)c(OC)c1	–	–	–	–	–	–
CCCCC(CC)Cn1c2nc3ccccc3nc2c2c(=N)oc(C)nc21 (stereo not given)	–	–	2312	·	·	47.6
CC(=O)Nc1ccc(Br)cc1C(=O)C(=O)O	–	–	–	–	–	–
CCOc1ccc(-n2c3nc4ccccc4nc3c3c(=O)n(Cc4ccco4)cnc32)cc1	84.0	45.2	–	·	·	–
Cc1ccc(OCCNS(=O)(=O)c2cccs2)cc1	–	–	–	·	·	–
CSCCNC(C)=O	–	–	2040	·	·	24
C=CCc1cc(Cl)ccc1OCCOCCN(C)C	–	–	–	–	–	–
N#Cc1cc2c(nc1SCc1ccccc1)CCC2	–	85	–	·	·	–
COc1cnn(-c2ccccc2)c(=O)c1SCc1ccc(Cl)cc1Cl	–	–	–	·	·	–
CC1CCc2cc(F)ccc2N1C(=O)CSc1nnc2c(n1)[nH]c1ccc(F)cc12 (stereo not given)	–	–	–	·	·	–
CCOC(=O)C1=C(C)NC(SCC(=O)O)=NC1c1ccccc1 (stereo not given)	–	–	2481	–	–	40
CC1(C)CC(=O)C(CC2=C(O)CC(C)(C)CC2=O)=C(O)C1	–	–	–	·	·	–
Cc1occc1C(=O)N/N=C/C=C\c1ccccc1[N+](=O)[O-]	–	–	–	–	–	–
O=C(O)CS(=O)(=O)CC(=O)NCc1cccc(C(F)(F)F)c1	–	–	–	–	–	–
NNC(=O)c1cnn(-c2ccccc2)c1-n1cccc1	–	–	2005	–	–	30
COc1ccc(C(=O)Nn2c(SCC(=O)c3ccc(Cl)cc3)nc3ccccc3c2=O)cc1	–	–	2000	·	·	–
O=C(O)c1ccc(N2C(=O)/C(=C/C=C/c3ccccc3)SC2=S)cc1	–	–	–	–	–	–
Brc1cc2c(cc1C1Nc3ccccc3C3C=CCC31)OCO2 (stereo not given)	–	–	–	–	–	–
Nc1nc(-c2ccccc2)c(C(=O)Nc2ccccc2)s1	–	–	–	–	–	–
O=C(c1ccccc1)c1nn(-c2ccccc2)c2nnc(Cc3ccccc3)c(=O)n12	–	–	2100	·	·	–
SMILES	PPARg SRC3 recr	PPARg SRC1 recr	TR-FRET SRC-2 ct	SRC3 TRFRET art	SRC1 TRFRET art	PPARg SRC2 recr
CC(C)Sc1nc2c(c(=O)n1C)SC(C)C2 (stereo not given)	–	–	–	–	–	–
Cc1ccc(C(=O)N2CCCC(C(=O)c3ccc(Oc4ccccc4)cc3)C2)cn1 (stereo not given)	–	–	–	–	–	–
COc1cccc(NC(=S)NCc2ccc3c(c2)cc(C)n3C)c1	–	–	–	–	2579	–
CN1/C(=C\C(=O)CSc2nnc(NCc3ccccc3)s2)C(C)(C)c2ccccc21	–	–	–	2062	–	–
Cn1c(=O)c(Oc2cc(Cl)cc(Cl)c2)nc2ccccc21	–	29	–	·	·	–
CCN(CC)c1ccc(NC(=O)c2ccccc2Br)cc1S(=O)(=O)Nc1ccccc1OC	–	–	–	–	–	–
CCCn1cc(SCC(=O)Nc2ccc3c(c2)OCO3)c2ccccc21	–	–	–	·	·	–
CCn1cc(/C=C/C(=O)Nc2ccn(Cc3c(F)c(F)c(F)c(F)c3F)n2)cn1	–	–	–	–	–	27.5
Cc1nn(-c2ccccn2)c2c1-c1nc(N3CCOCC3)ncc1CC2	–	22	–	·	·	–
COc1ccc(NC(=S)NNC(=O)CNc2ccc(Cl)cc2)cc1	–	–	–	–	–	–
CCOC(=O)c1c(NC(=O)CSc2c[nH]c3ccccc23)sc2c1CCCC2	–	–	–	4458	–	–
Cc1onc(-c2c(F)cccc2Cl)c1C(=O)N1C=CC(C(F)(F)F)=NCC1	–	–	2038	·	·	–
COc1ccccc1N(CC(=O)NCC1CCCO1)C(=O)CCC(=O)Nc1nccs1 (stereo not given)	–	–	–	·	·	25
COc1ccc(CCN(C)S(=O)(=O)c2ccc(Cl)nc2)cc1OC	–	–	1975	–	–	–
COc1ccc(NC(=O)COC(=O)c2ccc(F)cc2F)cc1	–	–	1971	–	–	–
CCN(CC)CCN1C(=O)C(O)=C(C(=O)c2sc(C)nc2C)C1c1cccnc1 (stereo not given)	–	–	–	·	·	–
Clc1ccc(-c2ccc(C=Nc3ccc(N4CCOCC4)cc3)o2)cc1	–	–	–	–	–	–
Cc1ccc(OCC(=O)NNC(=O)CSc2ncnc3sc(C)c(C)c23)cc1	–	–	–	–	–	–
O=c1c(Cl)nc2cc(Cl)ccc2n1CCNc1ncc(C(F)(F)F)cc1Cl	–	32.3	–	·	·	–
COc1ccc(CN(C)C2c3ccccc3-c3ccccc32)cc1	–	–	–	–	–	–
Cc1ccc(NC(=O)Cn2nc(-c3ccccc3Cl)ccc2=O)c(Br)c1	–	–	–	–	–	–
O=C(COC(=O)c1sc2cc(F)ccc2c1Cl)Nc1ncc(Cl)cc1Cl	–	–	–	–	–	–
CSc1ccccc1NC(=O)c1cc2ncc(Br)cn2n1	–	–	–	2070	2400	–
CC(C)(C)C1CCc2c(sc(NC(=O)c3cccs3)c2C(N)=O)C1 (stereo not given)	–	–	–	·	·	24
O=[N+]([O-])c1ccc(-c2ccc(C=Nc3cccc4ccccc34)o2)cc1	–	–	–	·	·	–
O=c1c(/C=N/OCc2ccc(Cl)cc2Cl)c[nH]n1-c1cccc(Cl)n1	–	–	2085	–	–	–
COc1ccc(NS(=O)(=O)c2ccc(N3CCCC3)c(NC(=S)Nc3cccc(S(=O)(=O)N(C)C)c3)c2)cc1	–	–	–	–	2504	–
